From PubChem BioAssay
Wnt bcat act: activates Wnt/beta-catenin signaling in a reporter cell assay; AID 743398; activation, % at 9.35 µM; activator, plate reader; 300,000 tested, 1.2% active; in the data active = activation above about 30%, passing the limit was not always enough; inconclusive = no clear call, values can overlap the other calls
esBAF inh: blocks esBAF chromatin remodeling in mouse ES cells; Bmi1-luciferase knock-in reporter, 24 h; 100% = twice the neutral-well signal; reporter increase, % at 12.5 µM; 350,000 tested, 2% active; in the data active = activation above about 40%; inconclusive = no clear call, values can overlap the other calls;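 note: a rise in the Bmi1 reporter signal indicates esBAF inhibition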
FXN GAA850 act: frataxin GAA850 promoter activation | HEK293 lucGAA850 FXN promoter luciferase reporter, 24 h; percent of 10 µM SAHA response | activation, % at 6 µM | 360,000 tested, 0.56% active;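 active = activation above the average of all compounds screened plus 3 SD, cutoff fixed separately per campaign, cut at about 7.5% in these data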
MITF act: activators of MITF-driven TRPM1 promoter activity in SK-MEL-5 cells; SK-MEL-5 TRPM1-promoter luciferase, 24 h; % of positive control, neutral wells = 0; 300,000 tested, 0.75% active; activation, % at 12.5 µM; AID 588334;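 active = mean activation of at least 80% with every replicate also reaching 80%; inconclusive = mean reaches 80% but some replicate falls short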
GAA30 FXN cntr: GAA30 FXN promoter activation counter-screen | HEK293 lucGAA30 FXN promoter luciferase, 24 h; DMSO = 0%, 5 µM ipriflavone = 100% | 1,900 tested, 66% active | activation, % at 6 µM | shares compounds with FXN GAA850 act;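 active = mean activation above the mean of solvent-only control wells plus 3 SD, cut at about 22% in these data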;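 note: counterscreen of GAA850 promoter hits where activity marks nonselective or luminescence artifacts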
GAA850 confirm: GAA850 FXN promoter activation confirmation. AID 588351. activation, % at 6 µM. shares compounds with FXN GAA850 act. HEK293 lucGAA850 FXN promoter luciferase reporter, 24 h; 100% = activation by SAHA. 1,900 tested, 86% active;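 active = mean activation above a set limit taken from the primary screen, cut at about 8% in these data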
Hits are given with their value; n = inactive; u = inconclusive; x = not tested or not shown. This is a sample that favours compounds with a hit; in the whole collection about 2.8% have one here.

SMILES | Wnt bcat act | esBAF inh | FXN GAA850 act | MITF act | GAA30 FXN cntr | GAA850 confirm
CCOC(=O)c1cnc(-c2ccccc2)nc1N(C)C | x | 75 | 8.7 | n | 120 | 41
CNC[C@@H]1Oc2ccc(NC(=O)Nc3cccc4ccccc34)cc2CC(=O)N([C@@H](C)CO)C[C@@H]1C | x | n | x | x | x | x
COc1ccc([N+](=O)[O-])cc1Nc1c2ccccc2nc2ccccc12 | n | n | 9.3 | x | n | 21
COc1ccc2c(c1)[C@H]1[C@H](CO2)[C@H](c2ccccc2)[C@]2(C)C(=O)N(Cc3ccc(C)cc3)CC(=O)N12 | x | n | 13 | n | n | 9.0
COc1ccc(C(=O)c2ccsc2N)cc1 | n | x | n | n | x | x
CCSc1nc2c(c(=O)[nH]c(=O)n2C)n1Cc1ccc(Cl)cc1 | n | n | 7.6 | n | 23 | 18
O=C(Cn1cc(SCc2ccccc2Cl)c2ccccc21)N1CCOCC1 | x | 82.2 | 9.9 | n | 132.9 | 42.9
Cc1ccc(/C=N/NC(=O)C(C)Oc2ccccc2[N+](=O)[O-])s1 (configuration not stated) | n | x | 11 | n | 26 | n
CC(Oc1cc2oc(=O)cc(-c3ccccc3)c2cc1Cl)C(=O)NCC1CCC(C(=O)O)CC1 (configuration not stated) | n | n | 11.2 | n | n | 8.8
COc1ccccc1S(=O)(=O)N[C@H]1CC[C@@H](CC(=O)N2CCOCC2)O[C@@H]1CO | x | n | x | x | x | x
COC(=O)c1c(-c2ccc(OC)cc2)sc2cc(OC)c(OC)cc12 | n | n | n | n | x | x
C[C@@H]1CN([C@H](C)CO)C(=O)c2cc(C#Cc3ccccc3F)cnc2O[C@@H]1CN(C)C(=O)C1CCC1 | x | n | x | x | x | x
Cc1noc(C)c1S(=O)(=O)Nc1ccc2c(c1)C(=O)N([C@H](C)CO)C[C@H](C)[C@@H](CN(C)S(=O)(=O)c1ccccc1)OCCCC[C@@H](C)O2 | x | n | x | x | x | x
O=C(N/N=C/C(Br)=C\c1ccccc1)c1n[nH]c2c1CCC2 | x | n | 17 | n | 29 | 68
CCOC(=O)c1cnn2c(C)cc(-c3ccc(F)cc3)nc12 | x | n | 8.3 | 90.6 | 112.3 | 36.6
O=C(CCN1CCCCC1)NCC[C@@H]1CC[C@H](NC(=O)Cc2cccnc2)[C@H](CO)O1 | x | n | x | x | x | x
C[C@H]1CN([C@@H](C)CO)C(=O)c2cc(C3=CCCC3)cnc2O[C@@H]1CN(C)Cc1ccc(C(=O)O)cc1 | x | n | x | x | x | x
Cn1c(=O)[nH]c(=O)c2c1nc([N+](=O)[O-])n2Cc1ccccc1 | n | x | 8.5 | n | n | n
COc1ccc(S(=O)(=O)N2CCCCC2)cc1NC(=O)Cc1sc(C)nc1-c1ccc(F)cc1 | n | n | 13 | n | 22 | 11
C[C@H](CO)N1C[C@H](C)[C@H](CN(C)Cc2ccc(Cl)c(Cl)c2)Oc2c(NS(=O)(=O)c3ccc(Cl)cc3)cccc2C1=O | x | n | x | x | x | x
COc1ccccc1CNC(=O)C[C@H]1C[C@@H]2c3cc(NC(=O)c4cccnc4)ccc3O[C@@H]2[C@H](CO)O1 | x | n | x | x | x | x
COc1ccc(NC(=O)Nc2cccc3c2O[C@H](CN(C)C(=O)Nc2ccc(OC)cc2)[C@H](C)CN([C@H](C)CO)C3=O)cc1 | x | n | x | x | x | x
O=c1[nH]c(=O)n(C2OC(CO)C(O)C2O)cc1F (configuration not stated) | x | x | 19 | x | n | 78
COc1ccc(CCN(C)c2ccc(S(=O)(=O)N3CCCC3)cc2[N+](=O)[O-])cc1OC | n | n | 9.9 | n | n | 11
CC(=NNC(=S)Nc1ccccc1Cl)c1ccccn1 | n | x | 14 | n | n | 25
SMILES | Wnt bcat act | esBAF inh | FXN GAA850 act | MITF act | GAA30 FXN cntr | GAA850 confirm
O=C(CNC1CCCCC1)N1CCc2ccccc2C1 | n | x | n | x | x | x
CC1CCN(C(=O)CN2C(=O)C(=O)c3ccccc32)CC1 | x | n | 13 | x | 22 | 8.3
CCOCc1nnc(NC(=O)c2ccco2)s1 | n | n | n | n | x | x
Cc1ccn2cc(-c3cccc(NC(=O)C(C)C)c3)nc2c1 | n | x | n | n | x | x
CO[C@@H]1CN(C)C(=O)c2cc(NC(=O)C3CCCCC3)ccc2OC[C@@H](C)N(C(=O)c2ccccc2)C[C@@H]1C | x | n | x | x | x | x
C[C@@H]1CN([C@H](C)CO)C(=O)Cc2cc(NC(=O)NC3CCCCC3)ccc2O[C@H]1CN(C)S(=O)(=O)c1ccccc1 | x | n | x | x | x | x
COC(=O)c1ccc(OCC(=O)c2ccccc2)cc1 | n | x | n | n | x | x
O=[N+]([O-])c1ccccc1Nc1c2ccccc2nc2ccccc12 | n | n | 9.6 | n | 32 | 16
